Source: PubChem BioAssay AID1851 (National Center for Advancing Translational Sciences (NCATS), 2009)
Screen size: about 16,000 compounds; about 5,700 (36%) were called active. Another 24% or so got no clear call; they are omitted. Some of the results follow. Values without a mark were called inactive. Calls follow the shape of the dose curve; as a rule, active = well fitted curve in the direction sought with a large enough effect; inconclusive = small, poorly fitted or top-dose-only effect, or effect the other way; inactive = no such curve, though single readings can be large or run the other way.

molecular target: Cytochrome P450 1A2 (Homo sapiens) (UniProt P05177); assay: Cytochrome panel assay with activity outcomes; settings: recombinant CYP, pro-luciferin dealkylation, luminescence, p450-cyp1a2; series mostly up to 57.1 µM
% is scaled to controls: 0 for no effect and ±100 for the full control effect.

Cytochrome P450 1A2 (Homo sapiens), sequence (P05177 whole entry, looked up): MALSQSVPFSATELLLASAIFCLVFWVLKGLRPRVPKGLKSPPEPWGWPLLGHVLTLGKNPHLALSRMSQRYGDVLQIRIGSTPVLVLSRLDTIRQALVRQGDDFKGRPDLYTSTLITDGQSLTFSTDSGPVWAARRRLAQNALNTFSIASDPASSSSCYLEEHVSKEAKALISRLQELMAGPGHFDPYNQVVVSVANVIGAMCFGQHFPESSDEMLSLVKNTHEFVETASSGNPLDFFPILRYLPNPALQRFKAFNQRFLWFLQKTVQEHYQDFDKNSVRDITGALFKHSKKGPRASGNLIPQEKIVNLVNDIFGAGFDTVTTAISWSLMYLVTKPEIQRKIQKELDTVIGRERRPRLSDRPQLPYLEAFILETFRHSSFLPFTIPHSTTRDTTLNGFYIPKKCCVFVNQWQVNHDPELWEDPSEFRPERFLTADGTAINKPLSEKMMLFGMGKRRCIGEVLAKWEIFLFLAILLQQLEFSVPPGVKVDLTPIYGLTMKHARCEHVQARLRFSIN

SMILES	AC50	activity, negative = inhibition
O=C(c1ccco1)N1CCC2(CCCN(c3ccccc3)C2)CC1	inactive	
COCc1nnc(NC(=O)CC(c2ccccc2)c2ccccc2)s1	inactive	
Cc1cnc(CNc2ccnc(-c3ccoc3)n2)cn1	12.6 µM (active)	
O=C(CN(Cc1ccccc1Cl)C(=O)c1ccc(CN2CCOCC2)o1)NCC1CCCO1 (centres undefined)	inactive	
COc1ccc2[nH]cc(CCNc3ncncc3-c3ccccc3CN(C)C)c2c1	20 µM (active)	
CC(=O)N[C@@H](CC(=O)O)C(=O)O	inactive	
O=C(c1ccco1)N1CCC2(CC1)CN(c1ccccc1)C2	inactive	
COc1ccc(NC(=O)c2cc3n(n2)C(C(F)(F)F)CC(c2ccc4c(c2)OCO4)N3)cc1OC (centres undefined)	inactive	
COc1cccc(OC)c1C(=O)NC(=S)N1CCN(c2ccc(C(F)(F)F)cc2[N+](=O)[O-])CC1	inactive	
COCCn1c(=O)c(C)nc2cnc(N3CCNCC3)nc21	10 µM (active)	
NCCOB(c1ccccc1)c1ccccc1	15.8 µM (active)	
O=C(Nc1ccc2oc(=O)c(C(=O)O)cc2c1)Oc1ccccc1		-15.3% [at 2.29 µM]
CCCCOc1ccc(/C=C/C(=O)NCCc2nc3ccccc3[nH]2)cc1	inactive	
CCc1ccc(OCC(=O)Nc2ccc(-c3nc4ccccc4o3)c(O)c2)cc1	inactive	
OCCCSCCO		-19.1% [at 2.29 µM]
CCNc1ncc2nc(-c3cn(C)c4ccccc34)c(=O)n(CCC#N)c2n1	5.01 µM (active)	
O=c1c(-c2cc(F)cc(F)c2)nc2cncnc2n1C1CC1	1.26 µM (active)	
CON/C=C(\C=Nc1ccccc1)c1ncc(C(F)(F)F)cc1Cl	2.24 µM (active)	
CCOc1ccccc1Nc1ccc(N)cc1S(=O)(=O)O		-12.6% [at 2.29 µM]
Clc1ccc2c(c1)N(CCCN1CCCC13CCCCC3)c1ccccc1S2		-6.18% [at 2.29 µM]
CC1(C)Oc2cc(N)c([N+](=O)[O-])cc2O1	8.91 µM (active)	
Cc1ccc(/S(C)=N/S(=O)(=O)c2ccc(C)cc2)cc1 (centres undefined)	inactive	
O=C(Nc1c2c(nn1-c1ccc(F)cc1)CS(=O)(=O)C2)C12CC3CC(CC(C3)C1)C2	inactive	
O=C(c1cc(C(F)(F)F)cc(C(F)(F)F)c1)N1CCC[C@@]2(CCN(Cc3ccncc3)C2)C1	12.6 µM (active)	

SMILES	AC50	activity, negative = inhibition
Cc1cc2ccccc2n1CCNC(=O)c1ccccc1	4.47 µM (active)	
COCCNc1ncnc2ccc(-c3ccc(C(=O)N(C)C)cc3)cc12	inactive	
Clc1ccccc1CNCC1CCC(CNCc2ccccc2Cl)CC1 (centres undefined)	inactive	
Cc1c(CC(C)(C)C(=O)O)n(Cc2ccc(Cl)cc2)c2ccc(F)cc12	15.8 µM (active)	
CC(C)c1ccc(O)c(NC(=O)c2ncn[nH]2)c1	15.8 µM (active)	
COc1ccccc1-c1ccc2ncnc(NCc3ccccc3)c2c1	2 µM (active)	
Clc1ccccc1-c1nc(-c2ccccc2)n[nH]1	1 µM (active)	
CCCCn1cnc2c(cnn2-c2ccc(F)cc2)c1=O	3.16 µM (active)	
Cc1ccccc1NC1=NC(=S)N(c2ccccc2)C12CCOC(C)(C)C2 (centres undefined)	inactive	
CCOC(=O)c1c(-c2ccccc2)cn2ccccc12	0.501 µM (active)	
Cc1cccc(CNc2ccnc(-c3ccccc3CN(C)C)n2)c1	3.16 µM (active)	
COc1ccc(C)cc1NC(=O)CCC(=O)Nc1nnc(C(F)(F)F)s1	inactive	
COc1cccc(NC(=O)Cc2c(C(=O)O)[nH]c3ccccc23)c1	inactive	
CCOc1cccc(/C(O)=C2/C(=O)C(=O)N(Cc3ccco3)C2c2ccncc2)c1 (centres undefined)	25.1 µM (active)	
O=C(O)CCC(=O)c1ccc2ccc3cccc4ccc1c2c34	1.26 µM (active)	
Cc1ccccc1-c1ccc2ncnc(N3CCN(C)CC3)c2c1	3.16 µM (active)	
O=C(N/N=C/c1c(Nc2cccc(C(F)(F)F)c2)nc2ccccn2c1=O)c1ccccc1	2.82 µM (active)	
O=C(c1cccc(F)c1)N1CCC2(CC1)CCN(c1ccc(-c3ccccc3)cc1)CC2	inactive	
Clc1ccc(-c2ccnc(Oc3cc(Cl)ccc3Cl)n2)cc1	0.447 µM (active)	
C[C@@H](C(=O)Nc1ccc2ccccc2c1)[C@@H]1C[C@@]1(C)[C@@H](N)c1ccccc1	15.8 µM (active)	
COCCNC(=O)COC(=O)/C=C/c1cnc2ccccc2n1	7.08 µM (active)	
CO/N=C(\C)CCN1CCCCc2nc(C)c(C)cc21		-3.72% [at 11.4 µM]
CCc1nn(C)c(-c2n[nH]c(=S)n2N)c1Cl	inactive	
COc1ccc2cc(CCNC(=O)C3CC3)c(=O)[nH]c2c1	12.6 µM (active)	

SMILES	AC50	activity, negative = inhibition
CC1CCc2cc(F)ccc2N1C(=O)CSc1nnc2c(n1)[nH]c1ccc(F)cc12 (centres undefined)	0.501 µM (active)	
COc1ccccc1CNC(=O)CCCn1c(=O)c2ccccc2n(CC(=O)NC2CCCC2)c1=O	inactive	
CCN(CC)c1nc2ccccc2[nH]1	15.8 µM (active)	
CCN1CCCC1CNC(=O)C1c2cc(OC)c(OC)cc2C(=O)N(C)C1c1cccnc1 (centres undefined)	inactive	
CCNc1ncc2nc(C)c(=O)n(C)c2n1	5.01 µM (active)	
Cc1ccc(SCCNC(=S)Nc2ccc(C)c(C)c2)cc1	11.2 µM (active)	
CC1CN(C(=O)CN2C(=O)NC3(CCCCCC3)C2=O)CC(C)O1 (centres undefined)	inactive	
O=C(c1cc(C(F)(F)F)cc(C(F)(F)F)c1)N1CCC2(CCCN(Cc3nccs3)C2)CC1	inactive	
COc1ccc(N(CC(=O)N/N=C/c2cccs2)S(=O)(=O)c2ccc(OC)c(OC)c2)cc1	inactive	
COCCNc1cc(-c2ccccc2CN(C)C)ncn1	inactive	
CCn1c(SCC(=O)c2ccccc2)nnc1-c1cccs1	3.55 µM (active)	
CS(=O)(=O)N1CCC[C@@]2(CCN(C(=O)Nc3ccccc3)C2)C1	inactive	
O=[N+]([O-])c1ccc(N2CCN(CCOc3nonc3-c3ccccc3)CC2)c(Cl)c1	inactive	
Cc1ccccc1NC(=O)C(C)c1cccc(C(=O)c2ccccc2)c1 (centres undefined)	11.2 µM (active)	
Cc1cc2nnc(SCC(=O)N3CCN(c4ccccc4)CC3)n2c(N)n1	inactive	
O=C1/C(=C\c2ccc(Br)o2)SC(=Nc2ccccc2)N1c1ccccc1	0.126 µM (active)	
Cc1ccc(OC(=O)c2cccc(C(=O)Oc3ccc(C)cc3)n2)cc1	inactive	
CO/N=C(\C(=O)N[C@@H]1C(=O)N2C(C(=O)O)=C(COC(N)=O)CS[C@@H]12)c1ccco1	inactive	
Cc1ccc2c(c1)N(CCC(=O)NCC1CCCO1)C(=O)CO2 (centres undefined)	inactive	
N#Cc1ccc(C(c2nnnn2Cc2ccccc2)N2CCCC2)cc1 (centres undefined)	inactive	
COCCn1c(=O)c(-c2ccc(F)cc2)nc2cncnc21	0.501 µM (active)	
O=C(CN1C(=O)NC2(CCCCCC2)C1=O)N1CCN(S(=O)(=O)c2ccc(Cl)cc2)CC1	inactive	
Cc1ccc(CCN2CC(C(=O)NCCCN(C)Cc3ccccc3)CC2=O)cc1 (centres undefined)	inactive	
CC(=O)Nc1nc(NC(C)=O)c2[nH]c(CO)nc2n1		-14.4% [at 11.4 µM]

SMILES	AC50	activity, negative = inhibition
CC(=O)c1cccc(NS(=O)(=O)c2ccc(N/C=C\C(=O)c3ccc(F)cc3)cc2)c1	10 µM (active)	
COc1cccc(NC(=S)NN2CCN(C)CC2)c1	inactive	
Cc1nonc1NC(=O)N1CCCC1	inactive	
CS(=O)(=O)c1ccc(-c2cc(Br)sc2-c2ccc(F)cc2)cc1	0.398 µM (active)	
Cn1ncc([N+](=O)[O-])c1C(=O)N1CCOCC1	inactive	
COC(=O)c1ccc(NC(=O)c2ccccc2NS(=O)(=O)c2ccccc2)cc1	inactive	
COc1ccc(CN2C(=O)c3ccccc3C(/C=N\OCc3ccc(F)cc3)C2=O)cc1 (centres undefined)	12.6 µM (active)	
COCC(=O)N1CCC2(CCCN(C(=O)Nc3cccc(F)c3)C2)CC1	inactive	
C/C(=C\c1ccco1)C1C(C#N)=C(N)Oc2n[nH]c(-c3ccccc3)c21 (centres undefined)	0.2 µM (active)	
Cn1c(C[C@@H](O)c2nc3ccccc3n2C)nc2ccccc21		-2.56% [at 2.29 µM]
O=C(/C=C/c1ccc(Cl)cc1)Nc1ccc(N2CCCCC2)cc1	inactive	
O=C(NNC(=O)C1CCN(S(=O)(=O)c2ccc(Cl)cc2)CC1)c1ccc(Cl)cc1	inactive	
COc1ccc(CN(CCN(C)C)c2ccccn2)cc1	inactive	
COc1ccc(Nc2ncc(C(=O)N3CCN(c4ccc(F)cc4)CC3)c3ccccc23)cc1	inactive	
CC[C@H]1C2=C3C(CC[C@H]4C(OCc5ccc(F)cc5C(F)(F)F)OC[C@](C)([C@@H]34)N(C(=O)OC(C)(C)C)C2)C2COC(=O)OCC21 (some centres undefined)	inactive	
O=C(O)C1(Nc2ccc(Cl)cc2)CCCC1		-2.69% [at 11.4 µM]
COC(=O)C1=C(C)OC(N)=C(C#N)C1c1cc(OC)ccc1OC (centres undefined)	15.8 µM (active)	
CC(=O)Nc1ccc(NC(=O)C2CCN(S(=O)(=O)c3cccc4nonc34)CC2)cc1	inactive	
Cc1nc2sccc2c(=O)n1-c1cccc(Cl)c1	11.2 µM (active)	
COCC(=O)N1CCC2(CC1)CN(Cc1ccc(C#N)cc1)C2	inactive	
Clc1ccc(Cn2c(-c3cccnc3Cl)nc3ccccc32)c(Cl)c1	12.6 µM (active)	
OCCCCNCc1ccc(OCc2ccccc2Cl)cc1	5.01 µM (active)	
